Eleven compounds from publication PMC5540273 (PLoS ONE, 2017) can be followed below.

Each structure is given as a SMILES string.

Some test systems named below: PDPK1; PFTAIRE2; PHKG1; PHKG2; PIK3C2B; PIK3C2G; PIK3CA; PIK3CB; PIK3CD; PIK3CG; PIKFYVE; PIM1; PIM2; PIM3; PIP5K1A; PIP5K1C; PIP5K2B.
Holding throughout (settings): concentration: 1 μM, replicates: in singlicate; n = 1
Another experiment concerns T1, PFTK1.
T1 construct: gene CDK14

The next experiment concerns T2, PIK4CB.
T2 construct: gene PI4KB

Another experiment concerns T3, PIP5K2C.
T3 construct: gene PIP4K2C
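Also: KINOMEscan kinase panel screen.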

Turning to `COc1cc2ncn(-c3cc(OCc4ccc(S(C)(=O)=O)cc4)c(C(N)=O)s3)c2cc1OC` [GW869979], the “%Inh” value is listed as 0% in the experiment with PDPK1; 0% in the experiment on PFTAIRE2; 0% with PFTK1; 10% in the experiment with PHKG1; 0% with PHKG2; 0% with PIK3C2B. The “%Inh” value amounted to 29% in the experiment on PIK3C2G; 0% with PIK3CA; 30% with PIK3CB; 16% in the experiment on PIK3CD; 26% in the experiment with PIK3CG; 18% in the experiment on PIK4CB. For the same compound, the “%Inh” value is 14% in the experiment on PIKFYVE; 0% in the experiment on PIM1; 0% in the experiment on PIM2; 0% in the experiment with PIM3; 0% in the experiment with PIP5K1A; 39% with PIP5K1C. Also, the figures for the “%Inh” value in the experiment on PIP5K2B and in the experiment on PIP5K2C were 16% and 0%, respectively.

Take `COc1ccc(-c2coc3ccc(-c4nnc(SCc5cccc(C#N)c5)o4)cc23)cc1`: the “%Inh” value is given as 2% with PDPK1; 0% in the experiment on PFTAIRE2; 1% in the experiment on PFTK1; 0% in the experiment with PHKG1; 1% in the experiment with PHKG2; 2% in the experiment with PIK3C2B. Also, the “%Inh” value in the experiment on PIK3C2G was 5%; in the experiment with PIK3CA, 0%; with PIK3CB, 39%; with PIK3CD, 0%; in the experiment with PIK3CG, 0%; with PIK4CB it was 29%. In addition, the “%Inh” value with PIKFYVE is given as 0%; in the experiment on PIM1 it was 12%; with PIM2 it was 20%; in the experiment on PIM3, 17%; in the experiment with PIP5K1A, 0%; with PIP5K1C, 0%. Besides, the “%Inh” value in the experiment on PIP5K2B came to 4%; in the experiment on PIP5K2C, 9%.

`COc1ccc(-c2cc3c(C)nc(N)nc3n([C@H]3CC[C@H](O)CC3)c2=O)cn1`: the “%Inh” value is 0% in the experiment on PDPK1; 0% in the experiment on PFTAIRE2; 0% in the experiment with PFTK1; 9% in the experiment with PHKG1; 1% in the experiment on PHKG2; 99.6% in the experiment with PIK3C2B. Besides, the “%Inh” value with PIK3C2G was 98.8%; in the experiment on PIK3CA, 99.7%; in the experiment with PIK3CB it was 100%; in the experiment on PIK3CD it was 94.1%; in the experiment with PIK3CG, 100%; in the experiment with PIK4CB it was 93.9%. The “%Inh” value in the experiment with PIKFYVE was 45%; in the experiment on PIM1, 5%; in the experiment with PIM2, 0%; in the experiment with PIM3 it was 6%; in the experiment on PIP5K1A it was 2%; with PIP5K1C, 0%. Also, the “%Inh” value in the experiment with PIP5K2B is given as 2%; in the experiment with PIP5K2C it was 38%.

With `COc1cc2nccc(Nc3ccc(OCc4ccc(NC(C)=O)cc4)cc3)c2cc1OC.Cl` [GW440135], the “%Inh” value is listed as 22% in the experiment with PDPK1; 77% with PFTAIRE2; 0% in the experiment on PFTK1; 0% in the experiment on PHKG1; 5% in the experiment with PHKG2; 17% in the experiment with PIK3C2B. The “%Inh” value with PIK3C2G is 0%; in the experiment on PIK3CA, 7%; in the experiment on PIK3CB, 0%; in the experiment on PIK3CD it was 0%; with PIK3CG it was 7%; with PIK4CB, 4%. In addition, the “%Inh” value with PIKFYVE turned out to be 0%; with PIM1, 8%; with PIM2 it was 0%; with PIM3, 0%; with PIP5K1A it was 15%; in the experiment with PIP5K1C it was 32%. The “%Inh” value in the experiment with PIP5K2B turned out to be 22%; in the experiment on PIP5K2C, 25%.

For the compound `Nc1n[nH]c2nnc(-c3ccccc3)c(-c3ccccc3)c12` [GW554060], the “%Inh” value with PDPK1 stood at 3%; with PFTAIRE2 it was 8%; in the experiment with PFTK1, 19%; with PHKG1, 5%; in the experiment on PHKG2, 0%; in the experiment on PIK3C2B, 0%. Moreover, the “%Inh” value came out at 0% with PIK3C2G; 0% with PIK3CA; 47% with PIK3CB; 8% with PIK3CD; 0% in the experiment on PIK3CG; 0% in the experiment on PIK4CB. Besides, the “%Inh” value with PIKFYVE is given as 12%; in the experiment with PIM1, 0%; in the experiment with PIM2, 0%; in the experiment on PIM3, 0%; in the experiment with PIP5K1A it was 11%; with PIP5K1C, 47%. In addition, the “%Inh” value with PIP5K2B and in the experiment with PIP5K2C was 14% throughout.

In the case of `Cc1ccc(Oc2ccc(Nc3ncnc4cc[nH]c34)cc2C)cn1`, the “%Inh” value with PDPK1 is given as 25%; in the experiment with PFTAIRE2 it was 7%; with PFTK1 it was 0%; in the experiment on PHKG1, 0%; in the experiment with PHKG2 it was 0%; in the experiment with PIK3C2B it was 24%. Besides, the “%Inh” value in the experiment on PIK3C2G is 60%; in the experiment on PIK3CA it was 5%; in the experiment with PIK3CB it was 57%; in the experiment on PIK3CD, 54%; in the experiment with PIK3CG, 7%; in the experiment with PIK4CB, 42%. The “%Inh” value was 1% with PIKFYVE; 41% in the experiment with PIM1; 7% in the experiment on PIM2; 36% in the experiment on PIM3; 7% in the experiment on PIP5K1A; 0% in the experiment with PIP5K1C. In addition, the “%Inh” value in the experiment on PIP5K2B and in the experiment on PIP5K2C was 0% throughout.

Regarding `O=C(Nc1n[nH]c2nc(-c3ccccc3)c(Cl)cc12)C1CC1` [SB-734909], the “%Inh” value in the experiment with PDPK1 came out at 0%; in the experiment with PFTAIRE2 it was 0%; in the experiment on PFTK1, 6%; with PHKG1, 0%; in the experiment with PHKG2 it was 7%; with PIK3C2B, 35%. Moreover, the “%Inh” value was 10% in the experiment on PIK3C2G; 12% in the experiment with PIK3CA; 13% in the experiment with PIK3CB; 17% with PIK3CD; 45% with PIK3CG; 2% in the experiment on PIK4CB. In addition, the “%Inh” value in the experiment with PIKFYVE amounted to 0%; in the experiment on PIM1 it was 0%; with PIM2 it was 3%; in the experiment on PIM3 it was 1%; in the experiment on PIP5K1A, 8%; in the experiment on PIP5K1C, 38%. For the same compound, the entries for the “%Inh” value in the experiment on PIP5K2B and with PIP5K2C were 13% and 14%, respectively.

As to `COc1cc(Nc2ccnc3ccc(C(F)(F)F)cc23)cc(OC)c1OC` [GW577382], the “%Inh” value in the experiment with PDPK1 is on record as 32%; with PFTAIRE2 it was 8%; with PFTK1, 0%; with PHKG1 it was 3%; in the experiment on PHKG2 it was 0%; with PIK3C2B it was 0%. For the same compound, the “%Inh” value in the experiment with PIK3C2G, in the experiment on PIK3CA, in the experiment on PIK3CB, in the experiment with PIK3CD, in the experiment with PIK3CG and in the experiment with PIK4CB was 0% each time. In addition, the “%Inh” value came to 0% in the experiment with PIKFYVE; 2% in the experiment on PIM1; 0% with PIM2; 0% in the experiment with PIM3; 0% in the experiment on PIP5K1A; 54% in the experiment on PIP5K1C. Further, the “%Inh” value in the experiment on PIP5K2B is 10%; in the experiment with PIP5K2C, 50%.

`Nc1nccc2scc(-c3ccc4c(c3)CCN4C(=O)Cc3ccccc3)c12` [GSK2576924]: the “%Inh” value in the experiment on PDPK1 is listed as 19%; in the experiment with PFTAIRE2 it was 25%; in the experiment on PFTK1, 23%; with PHKG1, 0%; in the experiment on PHKG2, 12%; with PIK3C2B it was 5%. Also, the “%Inh” value with PIK3C2G is reported as 0%; in the experiment on PIK3CA it was 0%; in the experiment on PIK3CB it was 0%; with PIK3CD, 4%; in the experiment with PIK3CG, 5%; with PIK4CB, 20%. The “%Inh” value in the experiment on PIKFYVE came to 0%; in the experiment on PIM1 it was 20%; in the experiment on PIM2, 0%; with PIM3, 3%; with PIP5K1A, 3%; in the experiment with PIP5K1C, 29%. Besides, the “%Inh” value in the experiment on PIP5K2B is reported as 15%; in the experiment on PIP5K2C, 13%.

Consider `CCS(=O)(=O)c1ccc(OC)c(Nc2ncc(-c3ccc(F)cc3)o2)c1.Cl` [GW591947], for which the “%Inh” value stood at 0% in the experiment with PDPK1; 9% in the experiment with PFTAIRE2; 1% in the experiment with PFTK1; 0% with PHKG1; 0% with PHKG2; 0% in the experiment on PIK3C2B. Besides, the “%Inh” value in the experiment on PIK3C2G, in the experiment on PIK3CA, with PIK3CB, in the experiment with PIK3CD, in the experiment on PIK3CG and with PIK4CB was 0% each time. Also, the “%Inh” value is reported as 0% in the experiment on PIKFYVE; 0% in the experiment with PIM1; 0% with PIM2; 0% in the experiment with PIM3; 0% in the experiment on PIP5K1A; 23% with PIP5K1C. The entries for the “%Inh” value with PIP5K2B and in the experiment on PIP5K2C were 3% and 2%, respectively.

Regarding `CCc1ccc(-c2ccc3c(c2)-c2nn(C)cc2S(=O)(=O)N3C)cc1`, the “%Inh” value in the experiment with PDPK1 is reported as 23%; in the experiment with PFTAIRE2, 0%; with PFTK1, 9%; with PHKG1 it was 0%; in the experiment on PHKG2 it was 0%; in the experiment on PIK3C2B it was 0%. Moreover, the “%Inh” value in the experiment with PIK3C2G, in the experiment on PIK3CA, in the experiment with PIK3CB, with PIK3CD, with PIK3CG and in the experiment on PIK4CB was 0% each time. The “%Inh” value in the experiment with PIKFYVE was 16%; in the experiment on PIM1, 0%; in the experiment with PIM2, 12%; with PIM3, 0%; with PIP5K1A it was 0%; in the experiment with PIP5K1C, 35%. The “%Inh” value is given as 0% in the experiment on PIP5K2B and 9% in the experiment with PIP5K2C.
